Measurements taken from PubChem BioAssay (NCI).
This is part of a sample that, as a whole, favours compounds with a hit. Of some 79,000 tested, about 15% had one in any assay. A number with no mark means an inactive call. Calls of active or inactive are those of the source. No stated cut-off is given here; in the data, active means growth inhibition above about 70%; inactive means the rest.

Legend:
[1] = NCI Yeast Anticancer Drug Screen. Data for the rad50 strain (AID 155);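 further: 0% = growth of vehicle-only cultures of the same strain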; conditions: S. cerevisiae rad50 strain growth inhibition; at 50.0 µM; hits give high values
How it was run: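 DNA repair mutant yeast, compound exposure, growth read-out; inhibition is taken relative to vehicle.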

[2] = NCI Yeast Anticancer Drug Screen. Data for the mec2-1 strain (AID 157); conditions: S. cerevisiae mec2-1 strain, at 50.0 µM, hits give high values
How it was run: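 Mutant yeast (mec2-1) grown with compound; growth inhibition relative to vehicle control reported.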

[3] = NCI Yeast Anticancer Drug Screen. Data for the sgs1 mgt1 strain (AID 161);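 further: 0% = growth of cultures given vehicle only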; conditions: S. cerevisiae sgs1 mgt1 strain, at 50.0 µM, hits give high values
How it was run: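 Yeast cells carrying a defined DNA-repair defect were exposed to test compounds. Growth inhibition was measured relative to vehicle-treated controls.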

[4] = NCI Yeast Anticancer Drug Screen. Data for the cln2 rad14 strain (AID 165);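 further: 0% = growth equal to vehicle treated cultures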; conditions: S. cerevisiae cln2 rad14 strain, at 50.0 µM, hits give high values
How it was run: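 Readout is yeast growth inhibition versus vehicle-treated controls, using a strain with cln2 and rad14 alterations exposed to compound.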

[5] = NCI Yeast Anticancer Drug Screen. Data for the bub3 strain (AID 167); conditions: S. cerevisiae bub3 mutant strain, at 50.0 µM, hits give high values
How it was run: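 In this screen, a yeast mutant lacking normal mitotic checkpoint function is challenged with compound. Relative growth versus vehicle gives the inhibition value.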

[6] = NCI Yeast Anticancer Drug Screen. Data for the mlh1 rad18 strain (AID 175); conditions: S. cerevisiae mlh1 rad18 strain growth inhibition; at 50.0 µM; hits give high values
How it was run: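 Genetically defined yeast (DNA repair-deficient) exposed to compounds; growth inhibition determined relative to vehicle.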

Compound	growth inhibition [1]	growth inhibition [2]	growth inhibition [3]	growth inhibition [4]	growth inhibition [5]	growth inhibition [6]
O=S(=O)(Cl)C1c2ccccc2-c2ccccc21	22.4%	20.1%	12.5%	15.7%	23.2%	23.4%
C=C1C(=O)OC2C1C(OC(=O)/C(C)=C/C)CC(O)(CCl)C1C(O)C=C(C)C21O (stereo unspecified)	33.5%	14.6%	21.6%	20.8%	10.1%	-51.1%
S=c1s/c(=C\c2ccccc2)c2nc3ccccc3n12	7.15%	9.2%	-9.4%	-46.7%	13.9%	4.75%
Cc1cc(C)n(-c2ccc([N+](=O)[O-])cn2)n1	4.55%	12%	-1.3%	-8.2%	9.85%	5.25%
COc1ccc2c(c1)CCCN2C(=N)c1ccc([N+](=O)[O-])cc1	-24.5%	-4.1%	-9.95%	-52.9%	22.6%	-11.5%
CCCCCCCCCCCO	-5.75%	-13.2%	-3.8%	-6.8%	2.15%	-18.8%
CCOP(=O)(CCP(=O)(CCP(=O)(OCC)OCC)CCP(=O)(OCC)OCC)OCC	-8.05%	2.5%	-8.05%	-30.2%	-1.55%	-9.2%
O=C(OCC(OC(=O)c1ccccc1)C1CC(C(O)C2CCCCC2)C(=O)O1)c1ccccc1 (stereo unspecified)	5.25%	22.1%	45.9%	10.2%	22.2%	30.6%
c1ccc(CN2CCc3ncnc(Nc4ccccc4)c3C2)cc1	-13.4%	1.25%	5.5%	-16.8%	4.75%	-5.05%
Nc1nc(NCCCc2ccccc2)c(N)c(=O)[nH]1	5.1%	16.9%	6.55%	-3.1%	31.6%	7.6%
CCc1c(Cc2[nH]c(C=O)c(C)c2CC)[nH]c(C=O)c1C	6.85%	-11.9%	11.2%	-1.05%	5.45%	3.8%
N#CCCC1C(C#N)C2CC1C1C3C=CC(C3)C21 (stereo unspecified)	9.1%	11.2%	30.5%	28.5%	-4.5%	26.2%
CC1(C)C([N+](C)(C)C)CS1(=O)=O (stereo unspecified)	1.9%	-18.9%	-13.8%	-11.1%	9.65%	-6.45%
CC1(C)COC(C)(Cc2ccccc2)OC1	-5.9%	3.55%	-15.7%	-65.3%	-22.1%	-11.7%
CN(C)C(=O)C(c1ccccc1)P(=O)(c1ccccc1)c1ccccc1 (stereo unspecified)	-7.9%	-12.1%	-0.9%	-26.6%	-21.2%	-5.25%
Cc1ccc2c3c1CCCN3CCC2	3.45%	-3.85%	15.6%	61.9%	-0.55%	8.95%
N/N=C(\c1ccccc1)C(Nc1ccccc1)c1ccccc1 (stereo unspecified)	11.2%	-3.95%	-2.05%	-29%	-5.15%	7.9%
CC1(CN2CCCCC2)COC(c2ccccc2)(c2ccccc2)OC1	-8.1%	-8.85%	-13.6%	-36.1%	5.75%	-0.9%

Compound	growth inhibition [1]	growth inhibition [2]	growth inhibition [3]	growth inhibition [4]	growth inhibition [5]	growth inhibition [6]
Cc1ccc(S(=O)(=O)CC(=O)CC(=O)C(=O)Nc2ccc(Cl)cc2C)cc1	11.2%	-0.3%	-7.95%	-22.4%	-0.75%	27.3%
c1ccc(C2NC(c3ccccc3)c3c(ccc4ccccc34)O2)cc1 (stereo unspecified)	20.1%	-2.1%	13.1%	-19.9%	-5.15%	20.6%
CCOC(=O)C(C#N)C(=O)c1ccccc1-c1ccccc1[N+](=O)[O-] (stereo unspecified)	7.9%	1.1%	3.35%	-9.4%	-13.2%	5%
CCOC(=O)c1cc(C=O)nc2c(Cl)cc(Cl)cc12	18.7%	6.25%	22.4%	5.9%	3.8%	17.6%
O=c1oc2ccccc2cc1F	16.4%	7.2%	-9.75%	5.3%	16.9%	21.4%
O=C(/C=C/c1ccc(O)cc1)c1ccc(O)cc1	-30%	-13.7%	-37.8%	0.15%	-2.9%	-20.6%
O=C1N2Cc3c4ccc5c3CN3C(=O)N6Cc7c(ccc(c7CN1C6(c1ccccc1)C23c1ccccc1)OCCOCCOc1cc(Br)c(Br)cc1OCCOCCO4)OCCOCCOc1cc(Br)c(Br)cc1OCCOCCO5 (stereo unspecified)	-4.95%	8.95%	-3.45%	18.1%	-1.8%	-16.4%
ClC(=Nc1cccc(Cl)c1)C(Cl)=Nc1cccc(Cl)c1	-6.5%	-1.7%	-2.05%	12.6%	6.45%	1.15%
Cc1c(NC(C)C)ccc(NC(C)C)c1C	35.3%	27.6%	26.3%	17%	25.2%	43.2%
C[Si](C)(C)Oc1cc(N=NNC2=CC(=O)c3ccccc3C2=O)c(O)c2ccccc12	-0.1%	2.2%	-11.8%	-24%	7.6%	5.15%
C/C=C1\C(=O)OC2CCN3CCC(COC(=O)C(C)(O)C(C)C1O)C23 (stereo unspecified)	11.2%	-7.65%	-24.6%	-13.7%	-46.5%	-60.2%
CCN1CCCC(Nc2nc(Nc3ccc(Cl)c(Cl)c3)nc3ccc(Cl)cc23)C1 (stereo unspecified)	99.2% (active)	99.7% (active)	99.7% (active)	99.5% (active)	99.4% (active)	99.5% (active)
OCc1ccccc1C(c1ccc(O)cc1)c1ccc(O)cc1	26.3%	-7.9%	28.9%	18%	12.7%	5.15%
C(=N/NC(=N/N=C/c1ccccc1)N/N=C/c1ccccc1)/c1ccccc1	28.8%	23.1%	46.6%	28.3%	5.65%	24.1%
CC12CCC3=C(CCc4cc(O)ccc43)C1CCC2=O (stereo unspecified)	-4.8%	9.75%	5.8%	-34.5%	-7.95%	4.4%
CC(=O)[CH-]C(=O)c1ccccc1.CC(=O)[CH-]C(=O)c1ccccc1.CC[C@H](CCC(C)[C@H]1CCC2[C@@H]3CC=C4C[C@@H]([O-])CC[C@]4(C)C3CC[C@@]21C)C(C)C.CC[C@H](CCC(C)[C@H]1CCC2[C@@H]3CC=C4C[C@@H]([O-])CC[C@]4(C)C3CC[C@@]21C)C(C)C.Cl.[Ti+4] (stereo partly specified)	19%	3.9%	23.2%	-11.2%	27.1%	5.05%
Cc1nc2c(cnn2C)c(=O)n1-c1ccccc1Cl	21.4%	17.2%	11.8%	41%	29.9%	17.3%
Cc1cc2ccccc2c[n+]1CC(O)CBr (stereo unspecified)	-5.45%	7.05%	11.3%	-36.8%	-11.4%	5.9%
